Active and inactive are the calls of the source. How the source made its calls: active means hit-call score of the fitted dose curve at least 0.9, where 1 is the maximum; inactive means score below 0.9.
Each compound was assayed on Glutamate-cysteine ligase catalytic (GCLC), GCLC (gene 2729) (assay: LTEA_HepaRG_GCLC: Life Technologies and Expression Analysis (LTEA) Assay for Glutamate-cysteine ligase catalytic (GCLC) using HepaRG (AID 2283498)). Settings: mRNA level, 48 h; actives raise or lower the signal.
Experimental: LTEA_HepaRG is a cell based, multiplexed-readout assay that uses HepaRG, a human liver cell line, with measurements taken at 48 hours after chemical dosing on a 96-well plate.LTEA_HepaRG_GCLC is one of 102 assay component(s) measured in the LTEA HepaRG cell culture assay. It is a marker of Oxidative Stress.Data from the assay component LTEA_HepaRG_GCLC was analyzed into 1 endpoint. This assay endpoint, LTEA_HepaRG_GCLC, was analyzed with bidirectional fitting relative to DMSO as the negative control and baseline of activity. Using a type of inducible reporter, measures of mRNA induction for gain or loss-of-signal activity can be used to understand regulation of transcription factor activity. To generalize the intended target to other relatable targets, this assay endpoint is annotated to the ligase intended target family, where the subfamily is C-N ligase.
A total of 1060 chemcials from the ToxCast library were tested in eight-point concentration-response experiments. Cell culture and cytotoxicity assays were conducted at Thermo Fisher Scientific's Custom Services facility (Madison, WI). A single lot of human HepaRG cells (Thermo Fisher Scientific, Frederick, MD) was used for the cell culture experiments. 96-well format collagen type I coated plates of human HepaRG cells were prepared using established methods. Briefly, cryopreserved HepaRG cells were thawed, plated at a density of approximately 100,000 cells/well in HepaRG Thaw, Plate, and General Purpose media (HPRG770, Thermo Fisher Scientific), and incubated for 48 hours. 0.5% DMSO was selected as vehicle control to balance the requisite need of DMSO in HepaRG cultures to maintain differentiation (for example, baseline metabolism, proportions of hepatocytes vs. cholangiocytes), while enabling further hepatic receptor pathway activation (for example, PXR and CAR) in response to chemical exposure. 48 hours after plating, the culture medium was replaced with HepaRG Serum-Free Incudtion Media. Cells were exposed to each test chemical in duplicate and maintained in CO2 incubators for another 48 hours. Chemical plates were thawed to room temperature and 200x concentrations of treatment groups were prepared. 8-point conentration-reponse curves were made with the highest exposure at 100 uM, followed by half-log dilutions, all in 0.5% DMSO. Each test plate contained variouse controls, induction positive controls (1mM phenobarbital), cytotoxicity positive controls ([…] aflatoxin B1), vehicle controls (0.5% DMSO), and total lysis controls (0.5% DMSO). Cell morphology images were taken using an Essen IncuCyte FLR automated microscope, with six 96-well plates imaged in about 24 minutes. Images were captured and exported and JPEG files. Spent culture media was transfered to black-well plates for the LDH assay, and remaining media was sorted at -80 C for later use. Cells were treated with RLT buffer and frozen until shipped for gene expression analysis. Total RNA was isolated from the cell suspension in 75 uL of Buffer RLT (Qiagen, Germantown, MD 20874) by Quintiles/Expression Analysis (Durham, NC) using a custom isolation procedure. Total RNA from each plate well was transferred to a preamplification plate. Fluidigm's 96.96 Dynamic ArrayTM (Fluidigm, Amsterdam, the Netherlands) technology was used for gene expression analyses by quantitative reverse transcription polymerase chain reaction (qRT-PCR, performed by Quintiles/Expression Analysis, Durham, NC)89. Standard TaqManTM Assays (Applied Biosystems/ThermoFisher Scientific, Foster City, CA) were used to assess the expression of 93 genes selected based on their selectivity and sensitivity to important hepatic receptors known to be modulated by environmental chemicals; importance in human hepatocyte functionality; and hepatotoxicity. […]
For O=P(Oc1ccccc1)(Oc1ccccc1)Oc1ccccc1, the AC50 was 74.9 µM (active).
For Nc1ccc(Cl)cc1, the outcome was “inactive”.
In the case of c1ccc(OP(Oc2ccccc2)Oc2ccccc2)cc1, the outcome is reported as “inactive”.
In the case of O=P1(N(CCCl)CCCl)NCCCO1 (stereo not given), the outcome is reported as “inactive”.
For [N-]=[N+]=[N-], the outcome was “inactive”.
CCNc1nc(Cl)nc(NC(C)(C)C)n1 was tested, and the outcome was “inactive”.
CCOc1ccc(C(C)(C)COCc2cccc(Oc3ccccc3)c2)cc1 was tested, and the outcome was “inactive”.
With CCC(C)(C)c1ccc(O)cc1 the outcome was “inactive”.
ClC1=C(Cl)C2(Cl)C3C(Cl)C(Cl)CC3C1(Cl)C2(Cl)Cl (stereo not given) was tested, and the outcome was “inactive”.
For OCC1CO1 (stereo not given), the outcome was “inactive”.
O=[N+]([O-])c1ccccc1 was tested, and the outcome was “inactive”.
CCOC(=O)c1ccccc1C(=O)OCC was tested, and the outcome was “inactive”.
CCN(CC)c1ccccc1 was tested, and the outcome was “inactive”.
In the case of CCCCCCCc1ccc(O)cc1, the outcome is reported as “inactive”.
For CC(C)(C)OOC(C)(C)C, the outcome was “inactive”.
With CCCCc1ccccc1 the outcome was “inactive”.
In the case of CCC1(c2ccccc2)C(=O)N=C(O)NC1=O (stereo not given), the outcome is reported as “inactive”.
CCCCN(CCCC)SN(C)C(=O)Oc1cccc2c1OC(C)(C)C2 was tested, and the outcome was “inactive”.
For ClC(Cl)(Cl)c1ccccc1, the outcome was “inactive”.
For Nc1ccc2ccccc2c1, the outcome was “inactive”.
In the case of CCOS(=O)(=O)OCC, the outcome is reported as “inactive”.
In the case of CSC(C)(C)C=NO, the outcome is reported as “inactive”.
Cc1ccc([N+](=O)[O-])cc1C was tested, and the outcome was “inactive”.
For CCCCN(CCCC)N=O, the outcome was “inactive”.
For O=C(O)C1C(C(=O)O)C2(Cl)C(Cl)=C(Cl)C1(Cl)C2(Cl)Cl (stereo not given), the AC50 was 50 µM (active).
In the case of CC(Cl)(Cl)C(=O)O, the outcome is reported as “inactive”.
c1nc[nH]n1 was tested, and the outcome was “inactive”.
With Cc1cccc(N)c1 the outcome was “inactive”.
CCOP(=S)(OCC)SCSCC was tested, and the outcome was “inactive”.
With CC(Cc1ccc(OCC(=O)O)cc1)NCC(O)c1csc(C(F)(F)F)n1 (stereo not given) the outcome was “inactive”.
In the case of CN(C)C(=O)Cl, the outcome is reported as “inactive”.
CC(C)(C)c1ccc(O)cc1 was tested, and the outcome was “inactive”.
With Cc1ccc(O)cc1C the outcome was “inactive”.
With O=C(O)C(Cl)Cl the outcome was “inactive”.
In the case of c1cc2c3c(cccc3c1)CC2, the outcome is reported as “inactive”.
For O=[N+]([O-])c1ccc(Cl)c(Cl)c1, the outcome was “inactive”.
Nc1cc2c3c(c1)C(c1ccccc1)=N[C@@H](NC(=O)c1cccnc1)C(=O)N3CC2 was tested, and the outcome was “inactive”.
In the case of c1ccc2c(c1)Nc1ccccc1S2, the outcome is reported as “inactive”.
Cc1ccc(N)cc1N was tested, and the outcome was “inactive”.
ClC(Cl)c1ccccc1 was tested, and the outcome was “inactive”.

Reference: PubChem BioAssay (EPA / NIEHS)
